56 compounds from the antibiotic and cytotoxicity screens of Wong et al. (2023) can be followed below.

In all, about 39,000 compounds went through this assay and about 3,300 (8.5%) were called active. Only a selection was taken, and actives are over-represented in it overall.

This assay relates to HepG2. The assay is described as follows: cytotoxicity call (relative viability < 0.9). To be noted: 10 µM.
`C[C@H](CO)N1C[C@H](C)[C@@H](CN(C)C(=O)Nc2cccc(Oc3ccccn3)c2)OCc2cnnn2CCCC1=O`: the cytotoxicity call is “inactive”.
The result for `C[C@H](CO)N1C[C@H](C)[C@@H](CN(C)C(=O)Nc2ccc(N3CCCCC3)cc2)OCc2cnnn2CCCC1=O` reads “inactive”.
In the case of `Cc1noc(C)c1NC(=O)N(C)C[C@@H]1Oc2ccc(NC(=O)Cn3cnnn3)cc2C(=O)N([C@H](C)CO)C[C@@H]1C`, the cytotoxicity call is “inactive”.
The result for `O=C(O)[C@@H](O)c1ccccc1` reads “inactive”; that for `O=C(N[C@@H]1C=C[C@H](CC(=O)N2CCOCC2)O[C@@H]1CO)c1ccc2c(c1)OCO2`, “inactive”.
On to `C[C@H]1CN([C@@H](C)CO)C(=O)c2cc(NC(=O)Nc3ccc4c(c3)OCO4)ccc2O[C@@H]1CN(C)C(=O)Nc1cccc2ccccc12`, for which the cytotoxicity call was “inactive”.
The result for `C[C@H](CO)N1C[C@H](C)[C@H](CN(C)Cc2ccc(Oc3ccccc3)cc2)Oc2ccc(NC(=O)Cc3ccccc3)cc2CC1=O` reads “inactive”.
As for `COCCNC(=O)C[C@H]1C[C@@H]2c3cc(NC(=O)Nc4ccc(C(F)(F)F)cc4)ccc3O[C@@H]2[C@H](CO)O1`, the cytotoxicity call is “inactive”.
In the case of `O=C(C[C@@H]1C[C@@H]2c3cc(NC(=O)NC4CCCC4)ccc3O[C@@H]2[C@@H](CO)O1)NCc1ccc(-c2ccccc2)cc1` it was “inactive”; in that of `C[C@@H]1CN([C@H](C)CO)C(=O)c2cc(NC(=O)CCN3CCOCC3)ccc2O[C@@H]1CN(C)S(=O)(=O)c1ccc(F)cc1`, “inactive”; in that of `C/C=C/c1ccc([C@@H]2[C@H](CO)N(S(=O)(=O)CC)C23CN(C(=O)CN(C)C)C3)cc1`, “inactive”.
In the case of `CC1(C)OC2CC3C4CC(F)C5=CC(=O)C=CC5(C)C4(F)C(O)CC3(C)C2(C(=O)CO)O1` (stereo unspecified) it was “inactive”; in that of `CN[C@@H]1[C@@H](C)O[C@@H](O[C@H]2[C@H](C)O[C@@H](O[C@@H]3/C(C)=C/C[C@@H]4C[C@@H](C[C@]5(C=C[C@H](C)[C@@H](C(C)C)O5)O4)OC(=O)[C@@H]4C=C(C)[C@@H](O)[C@H]5OC/C(=C\C=C\[C@@H]3C)[C@]54O)C[C@@H]2OC)C[C@H]1OC`, “active”; in that of `CC=C(C)C(=O)OC1C(OC(C)=O)C2(CO)C(O)CC3(C)C(=CCC4C5(C)CCC(OC6OC(C(=O)O)C(OC7OC(CO)C(O)C(O)C7O)C(O)C6OC6OC(CO)C(O)C(O)C6O)C(C)(CO)C5CCC43C)C2CC1(C)C` (stereo unspecified), “active”.
The result for `NCC[C@H]1CC[C@H](NC(=O)C2CCC2)[C@@H](CO)O1` reads “inactive”.
For `CCc1nc2ccccc2c(N)c1C`, the cytotoxicity call was “inactive”.
In the case of `C[C@@H]1CN([C@H](C)CO)C(=O)Cc2cc(NC(=O)Cc3ccccc3)ccc2O[C@H]1CN(C)Cc1ccc(C(F)(F)F)cc1` it was “inactive”; in that of `O=C(NO)c1cn(-c2cccc(C(=O)N3CCC4(CC3)C(=O)NCN4c3ccccc3)c2)nn1`, “active”; in that of `O=C(C[C@@H]1CC[C@H]2[C@@H](COC[C@@H](O)CN2S(=O)(=O)c2ccccc2F)O1)NCc1ccccc1Cl`, “inactive”.
In the case of `S=C1NCN(Cc2ccncc2)CN1` it was “inactive”; in that of `CC1=NCCN1`, “inactive”; in that of `C[C@@H]1CCCCO[C@@H](CN(C)C(=O)C2CCCCC2)[C@@H](C)CN([C@@H](C)CO)C(=O)c2cc(NC(=O)Nc3ccccc3)ccc2O1`, “active”.
The result for `O=c1c(O)c(-c2ccc(O)cc2)oc2ccccc12` reads “active”; that for `C[C@@H]1CN([C@H](C)CO)C(=O)c2cc(NC(=O)C3CCCCC3)ccc2O[C@@H](C)CCCCO[C@H]1CN(C)S(=O)(=O)c1ccc(Cl)cc1`, “inactive”.
In the case of `C[C@@H]1CCCCO[C@H](CN(C)S(C)(=O)=O)[C@@H](C)CN([C@@H](C)CO)C(=O)c2cc(N(C)C)ccc2O1`, the cytotoxicity call was “inactive”.
The result for `C[C@H]1CN([C@@H](C)CO)C(=O)c2cc(C#CCc3ccccc3)cnc2O[C@@H]1CN(C)C(=O)Cc1cccnc1` reads “inactive”; that for `NCCCN1CCCN(CCCN)CC1`, “inactive”; that for `C[C@@H]1CCCCO[C@H](CN(C)C(=O)Cc2ccccc2)[C@@H](C)CN([C@H](C)CO)C(=O)c2cc(NS(=O)(=O)c3ccc(F)cc3)ccc2O1`, “inactive”.
The result for `COc1ccc(NC(=O)N(C)C[C@@H]2Oc3cc(Br)ccc3S(=O)(=O)N([C@H](C)CO)C[C@H]2C)cc1` reads “inactive”; that for `C[C@H]1CN([C@@H](C)CO)C(=O)Cc2cc(NC(=O)Nc3ccc(C(F)(F)F)cc3)ccc2O[C@@H]1CN(C)Cc1ccc(Oc2ccccc2)cc1`, “inactive”; that for `C[C@H](CO)N1C[C@H](C)[C@@H](CN(C)Cc2ccc(C(=O)Nc3ccccc3N)cc2)Oc2ccc(NC(=O)CCC(F)(F)F)cc2CC1=O`, “inactive”.
In the case of `C[C@@H]1CN([C@@H](C)CO)C(=O)Cc2cc(NC(=O)Cc3cn(C)c4ccccc34)ccc2O[C@@H]1CN(C)Cc1ccc(-c2ccccc2)cc1` it was “active”; in that of `C[C@H]1CN([C@@H](C)CO)S(=O)(=O)c2ccc(C#Cc3ccncc3)cc2O[C@H]1CN(C)C(=O)c1ccncc1`, “active”; in that of `Fc1cccc(-c2csc(COc3ccccc3Cl)n2)c1`, “inactive”.
For the compound `C[C@H](CO)N1C[C@H](C)[C@H](CN(C)CC2CCCCC2)Oc2c(NC(=O)c3cnccn3)cccc2C1=O`, the cytotoxicity call was “inactive”.
In the case of `Cc1noc(C)c1S(=O)(=O)Nc1ccc2c(c1)CC(=O)N([C@@H](C)CO)C[C@@H](C)[C@@H](CN(C)Cc1ccc(-c3ccccc3)cc1)O2` it was “inactive”; in that of `C[C@H]1CCCCO[C@H](CN(C)C(=O)Nc2ccc(C(F)(F)F)cc2)[C@@H](C)CN([C@@H](C)CO)C(=O)c2cc(N(C)C)ccc2O1`, “inactive”.
As to `C[C@H]1CN([C@@H](C)CO)C(=O)c2cccc(NC(=O)Nc3ccc(F)cc3)c2O[C@H]1CN(C)Cc1ccc(C(F)(F)F)cc1`, the cytotoxicity call was “inactive”.
The result for `COc1ccc(NC(=O)Nc2cccc3c2O[C@H](CN(C)Cc2ccc(-c4ccccc4)cc2)[C@@H](C)CN([C@H](C)CO)C3=O)cc1` reads “inactive”; that for `COc1ccc(CN(C)C[C@H]2Oc3ccc(NC(=O)Cn4cnnn4)cc3CC(=O)N([C@H](C)CO)C[C@H]2C)cc1`, “inactive”; that for `O=C1c2ccccc2[C@@]2(Cc3ccccc3N(Cc3ccccc3)C2=O)[C@H](c2ccc(CO)cc2)N1Cc1ccccc1C(F)(F)F`, “inactive”.
The result for `Cc1noc(C)c1NC(=O)N(C)C[C@H]1Oc2ccc(NS(=O)(=O)c3cn(C)cn3)cc2CC(=O)N([C@H](C)CO)C[C@@H]1C` reads “inactive”.
In the case of `CC(C)NC(=O)N(C)C[C@@H]1Oc2c(NC(=O)C3CCCCC3)cccc2C(=O)N([C@H](C)CO)C[C@H]1C` it was “inactive”.
With `CO[C@H]1C[C@H](O[C@@H]2/C(C)=C/C[C@@H]3C[C@@H](C[C@]4(CC[C@H](C)[C@@H](C5CCCCC5)O4)O3)OC(=O)[C@@H]3C=C(C)/C(=N/O)[C@H]4OC/C(=C\C=C\[C@@H]2C)[C@]43O)O[C@@H](C)[C@@H]1O`, the cytotoxicity call was “active”.
In the case of `C[C@H]1O[C@@H](O[C@H]2[C@@H](O)C[C@H](O[C@H]3[C@@H](O)C[C@H](O[C@H]4CC[C@@]5(C)[C@H](CC[C@@H]6[C@@H]5C[C@@H](O)[C@@]5(C)[C@@H](C7=CC(=O)OC7)CC[C@]65O)C4)O[C@@H]3C)O[C@@H]2C)C[C@H](O)[C@@H]1O` it was “active”; in that of `CNC(=O)CN1CCO[C@H]2CN(C(=O)C(C)C)C[C@@H]21`, “inactive”; in that of `CC1(C(=O)O)CCC2(C)CCC3(C)C(=CC(=O)C4C5(C)CCC(O)C(C)(C)C5CCC43C)C2C1` (stereo unspecified), “inactive”.
`CCCCN(CCCC)CC(O)c1cc(Cl)cc2c1-c1ccc(Cl)cc1C2=Cc1ccc(Cl)cc1` (stereo unspecified): the cytotoxicity call is “active”.
In the case of `C[C@@H]1CCCCO[C@@H](CN(C)Cc2ccc(C(F)(F)F)cc2)[C@H](C)CN([C@@H](C)CO)C(=O)c2cc(NC(=O)Nc3ccc4c(c3)OCO4)ccc2O1` it was “active”; in that of `C[C@@H]1CN([C@@H](C)CO)C(=O)c2cc(NC(=O)Nc3ccc(F)cc3)ccc2O[C@@H](C)CCCCO[C@H]1CN(C)Cc1ccc(C(=O)O)cc1`, “inactive”; in that of `C[C@H](CO)N1C[C@H](C)[C@H](CN(C)Cc2ccc(Oc3ccccc3)cc2)Oc2ccc(NC(=O)Nc3ccc4c(c3)OCO4)cc2C1=O`, “inactive”.
The result for `C[C@H]1CN([C@@H](C)CO)C(=O)Cc2cc(NC(=O)c3ccncc3)ccc2O[C@@H]1CN(C)S(C)(=O)=O` reads “inactive”; that for `CC12CC3CC(C)(C1)CC(N)(C3)C2.Cl`, “active”.
The result for `COc1ccc([Si](C)(C)[C@H]2[C@H](CCO)O[C@@]3(C(=O)N(Cc4ccccc4)c4ccc(N(C=O)c5ccccc5)cc43)[C@@H]2C)cc1` reads “active”; that for `O=C(C[C@H]1CC=CCC[C@H](Cc2ccc(F)cc2)C(=O)OC[C@H](Cc2ccccc2)NC1=O)NCCO`, “inactive”.
On to `Cc1noc(C)c1NC(=O)N(C)C[C@H]1Oc2ccc(NC(=O)c3ccncc3)cc2CC(=O)N([C@H](C)CO)C[C@H]1C`, for which the cytotoxicity call is “inactive”.
